Experimental data published in PubChem BioAssay AID493131 (Broad Institute, 2011).
The campaign covered roughly 340,000 compounds. About 3,300 (0.97%) were called active. The sample as a whole holds a higher share of actives than the screen did. Unmarked numbers belong to inactive results.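 Rule for the calls: active = mean activation above about 17%, with every replicate also reaching it (limit read from the data, passing the limit was not always enough); inconclusive = only one of the two conditions met; inactive = the rest.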

What follows are molecules tested against Protein FosB (Mus musculus) (UniProt P13346) (assay: enhancers of mouse delta FosB DNA binding – biochemical, fluorescence polarization, TAMRA-CDK5 oligo, single point, primary screen (AID 493131;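 note: fluorescence polarization rise as delta FosB binds a TAMRA Cdk5 AP-1 oligo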)). Settings: purified delta FosB, at 25 µM, stronger effect = higher value, percent of positive-control signal above neutral wells.
Protein FosB (Mus musculus), sequence (P13346 whole entry, looked up): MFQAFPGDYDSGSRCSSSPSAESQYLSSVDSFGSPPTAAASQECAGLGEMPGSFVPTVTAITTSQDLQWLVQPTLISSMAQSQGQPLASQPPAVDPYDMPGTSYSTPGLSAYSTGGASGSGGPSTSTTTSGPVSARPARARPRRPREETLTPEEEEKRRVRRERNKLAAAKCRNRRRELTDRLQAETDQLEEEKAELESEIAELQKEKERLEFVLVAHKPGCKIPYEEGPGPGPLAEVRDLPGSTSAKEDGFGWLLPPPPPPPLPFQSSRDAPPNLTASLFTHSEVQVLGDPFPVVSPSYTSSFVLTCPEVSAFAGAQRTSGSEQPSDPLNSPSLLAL

Compound | activation
COc1ccc(NS(=O)(=O)c2ccc(NC(=O)c3ccc(N(C)S(C)(=O)=O)cc3)cc2)cc1 | 43.3% (active)
O=C(Nc1ccccc1C(F)(F)F)c1cc(-c2ccc(O)cc2)on1 | 0.0145%
Fc1ccc(-c2ccc(CNCc3ccccn3)o2)cc1Cl | -10.2%
CCCC(=O)N(CCN1CCOCC1)c1nc2ccc(OCC)cc2s1 | 1.55%
CCC(C)NC(=O)c1ccc(NC(=O)CC2SC(N3CCCCC3)=NC2=O)cc1 (centres undefined) | -9.42%
S=c1c2[nH]cnc2ncn1CCSc1ncnc2nc[nH]c12 | 3.83%
CCn1c(NC(=O)c2ccccc2)c(-c2cccs2)c(=O)c2ccccc21 | -4.73%
COC(=O)CNC(=O)c1ccc(OC2CCN(C(=O)C3CC3)CC2)cc1 | 4.73%
CCCCC(NS(=O)(=O)c1ccc(C)cc1)C(=O)Oc1ccc2c3c(c(=O)oc2c1)CCC3 (centres undefined) | -11.5%
CC(C)=C1C2CCC1C1C(=O)N(NC(=O)c3ccco3)C(=O)C21 (centres undefined) | 5.44%
COC(=O)c1cc(OC)c(OC)cc1NC(=O)CSc1ccc(C)cc1 | -0.589%
Cc1nc(/N=C(\N)NC(=O)NC2CCCCC2)nc2ccccc12 | 3.68%
COc1ccccc1-n1c(=S)[nH]c2c(sc(=S)n2-c2ccc(C)cc2C)c1=O | -9.95%
CCC(=O)NC(Nc1cc(C)ccn1)(C(F)(F)F)C(F)(F)F | -2.53%
O=C(O)C1C2C=CC(O2)C1C(=O)Nc1ccccn1 (centres undefined) | 2.08%
CCc1ccc(CNC(=O)C2CCN(c3nnc(C)c4c(C)n(-c5ccc(C)cc5)nc34)CC2)cc1 | 82.7% (active)
Cc1c(C(=O)NCCN2CCOCC2)sc2nc(-c3ccc(F)cc3)cn12 | -10.6%
CCCCC(c1nnnn1CS(=O)(=O)c1ccc(C)cc1)N1CCC(C(N)=O)CC1 (centres undefined) | -1.34%
CN(CC(=O)Nc1ccc(Cl)cc1)C(=O)CNC(=O)c1ccc2ccccc2c1 | 38.6% (active)
O=C(NC1CCCC1)C(c1ccc(Cl)cc1)N(C(=O)c1csnn1)C1CC1 (centres undefined) | -6.23%
O=C(COC(=O)CNS(=O)(=O)c1ccc(F)c(F)c1F)NC1CCCC1 | 0.263%
CCCOc1ccc(C(=O)C(CCC(CNCC)C(=O)c2ccc(OCCC)cc2)CNCC)cc1 (centres undefined) | 18.7% (active)
COC(=O)c1ccc(NC(=O)CSc2nc(N)c(NC(=O)c3ccc(Br)o3)c(=O)[nH]2)cc1 | 10.1%
Cc1ccc(/C=N/NC(=O)COc2ccccc2-c2ccccc2)cc1 | 2.13%
Cc1nn(Cc2ccc(Cl)cc2)c(Cl)c1/C=N/NC(=O)CNc1ccccc1F | 20.3% (active)
c1ccc(C2=Nc3cccc4cccc(c34)N2)cc1 | 28.1% (active)
CCn1cc(CN2CCC(C(=O)Nc3cccc(-c4cccc(Cl)c4)c3)CC2)c(C)n1 | -5.85%

Compound | activation
O=C(Nc1ccc2ccccc2c1)/C(=C\c1ccc2c(c1)OCO2)NC(=O)c1ccco1 | 5.94%
CCOC(=O)C1=C(COC(=O)[C@H](C)NS(=O)(=O)c2ccccc2F)NC(=O)NC1C (some centres undefined) | -4.67%
COc1ccc2c(c1)c(=O)c(C(=O)c1ccc(Cl)cc1)cn2CC(=O)Nc1ccc(F)cc1 | 101% (active)
COc1cc2[nH]c(=O)n(Cc3ccc(C(=O)NC4CCN(Cc5ccccc5)CC4)cc3)c(=O)c2cc1OC | 40.7% (active)
O=C(Cc1ccc(-n2c(=O)c3sccc3n(Cc3ccc(F)cc3)c2=O)cc1)NCc1ccco1 | 20.9% (active)
Cc1c(/C=N\NC(=O)c2cc3ccccc3o2)c2ccccc2n1C | -8.02%
Cc1ccc(NC(=O)NC(=O)N(C2CCCCC2)S(=O)(=O)c2ccccc2)cc1 | -0.8%
CCCOc1ccc(/C=N/NC(=O)C2CC2)c(OCCC)c1 | -10.6%
COc1cc(OC)cc(C(=O)NC(C(=O)N2CCC2)C(C)C)c1 (centres undefined) | 0.275%
CCCCOc1ccc(NC(=O)CSCC(=O)OCC)cc1 | -6.39%
COC(=O)/C(=C\Nc1ccccc1)NC(=O)c1ccc(Cl)cc1Cl | 4.01%
COc1cc(-c2nnc(Cn3cc(C(F)(F)F)ccc3=O)o2)cc(OC)c1OC | -9.47%
CCOc1ccc(-n2c(SCC(=O)OC)nc3sc4c(c3c2=O)CCN(C)C4)cc1 | -0.804%
CCc1ccc(NC(=O)c2ccc(Cn3cc([N+](=O)[O-])cn3)cc2)cc1 | 4.46%
CN1CCN(CCCNC(=O)c2cc3c(=O)oc4ccccc4c3s2)CC1 | -39.5%
COc1cc(C2C(C(=O)Nc3ccc(F)cc3)=C(C)Nc3nc(CCCO)nn32)cc(OC)c1OC (centres undefined) | -9.9%
CCOc1ccc(S(=O)(=O)NCCC(=O)NCC(C)(C)N2CCOCC2)cc1 | -1.62%
O=C(Nn1cnc2ccccc2c1=O)c1ccc(F)cc1Cl | -11%
COc1ccccc1CC(=O)Nc1ccc(S(=O)(=O)N2CCCC2)cc1 | -8.89%
COC(=O)c1ccc(CNC(=O)c2ccc3oc(C(C)C)nc3c2)cc1 | -7.42%
O=C(Nc1nnc(Cc2ccccc2)s1)c1cnccn1 | -3.57%
COc1ccc(OCC(O)CN(C)C(=O)C(C)Oc2ccccc2)cc1 (centres undefined) | 4.24%
COc1c(O)cc2oc(-c3ccc(O)c(O)c3)cc(=O)c2c1O | -4.25%
Cc1ccc(C(=O)NNc2ncnc3ccccc23)cc1 | -2.14%
Cc1[nH]c2c(C(=O)N3CCCC(CCC(=O)NCc4ccccc4F)C3)cccc2c1C (centres undefined) | -10%
CC1=NN(c2cccc(Cl)c2)C(=O)C12CC(C)=C(C)CS2 (centres undefined) | -6.87%
NC(=O)Nc1ccc(C(=O)OCC(=O)NC2CCCc3ccccc32)cc1 (centres undefined) | 0.99%

Compound | activation
COc1ccc(/C=C/C(=O)Nc2c(C)nn(C)c2C)cc1COc1ccc(Br)cc1 | 21.7% (active)
O=C(NCc1cccs1)c1cc(-c2ccccn2)nc2ccc(Br)cc12 | 2.96%
COc1ccc2c(c1)c(C(=O)N/N=C/c1cccs1)c(C)n2C | -3.67%
C/C(CC(=O)NCc1ccc(Cl)cc1)=N\NC(=O)COc1ccc(C)cc1Br | -6.55%
CCN(CC)CCNC(=O)c1sc2ncn(CC(=O)Nc3ccc(C)c(Cl)c3)c(=O)c2c1C | -141%
CCCCCCCCCCOC(=O)Cn1c(COc2cccc(OC)c2)[n+](C)c2ccccc21 | 28.7% (active)
c1ccc(C[C@H]2CNCCN2CCC23CC4CC(CC(C4)C2)C3)cc1 | 20.1% (active)
O=C(Cn1nnc(-c2ccccc2)n1)NCc1ccc2c(c1)OCO2 | 22.6% (active)
CCOc1ccc(-n2c(SCC(=O)Nc3ccc(OC)cc3)nc3sc4c(c3c2=O)CCN(C)C4)cc1 | 50.3% (active)
COC(=O)c1c(C(=O)OC)c(-c2cccc(C)c2)n2c1CS(=O)C2 (centres undefined) | -2.6%
CCCCC1N2CC3([N+](=O)[O-])CN1CC([N+](=O)[O-])(C2)C3(C)C (centres undefined) | 0.0626%
Cc1ccc(S(=O)(=O)N2CCN(C(=O)COC(=O)c3c(C)cc(C)cc3C)CC2)c(C)c1 | -5.88%
CCCCn1c(N)c(N(CCC(C)C)C(=O)COC(=O)c2cccnc2OCC)c(=O)[nH]c1=O | 1.39%
COc1ccc(CCN(C)C(=O)C23CC4CC(CC(Cl)(C4)C2)C3)cc1OC | -11.5%
CCOc1ccc(CNC(=O)C2CCCN(c3nnc(C)c4c(C)n(-c5ccccc5)nc34)C2)cc1 (centres undefined) | -5.11%
COC(=O)c1cc(C(=O)N(Cc2ccccc2)c2ccccn2)cc([N+](=O)[O-])c1 | -5.79%
CC(=O)Nc1ccc(S(=O)(=O)N2CCC(NC(=O)c3ccccc3)CC2)cc1 | 3.46%
O=C(Nc1ccc(N2CCCC2=O)cc1)c1cncc(Br)c1 | -1.59%
CCOCCCNC(=O)C(NC(=O)c1ccc(=O)[nH]c1)c1ccc(Cl)cc1 (centres undefined) | -7.55%
Cc1ccc(NC(=O)CCC(=O)N2CCC(c3ccccc3)=N2)cc1S(=O)(=O)N1CCCCC1 | 10.2%
COc1ccc(Cn2c(O)c(/C=C3/C=CC=N3)c(=O)[nH]c2=O)cc1 | 25.7% (active)
CCOC(=O)COn1c(=O)c(-c2ccc(OCC)cc2)[n+]([O-])c2ccccc21 | -3.65%
COc1ccc(CNC(=O)c2nnn(CC(=O)Nc3cc(C)cc(C)c3)c2N)cc1 | 48.3% (active)
Cc1ccc(OCC(=O)Nc2ccccc2C(=O)NC2CC2)cc1 | -7.85%
Cc1ccc(C)c(NC(=O)C(c2ccccc2)N2CCN(CC(=O)NC3CC3)CC2)c1 (centres undefined) | -10.9%
